Results from the supplement of paper PMC12645437, “Orthogonal IMiD-Degron Pairs Induce Selective Protein Degradation in Cells” (ACS Chemical Biology, 2025).
Over roughly 8,300 sequences, “log2 fold change of degron read counts, EGFP-low vs EGFP+ sorted cells (limma voom), compound-induced degradation” has its median near -1.1; the highest 2% begin near 3.2. The sample as a whole holds a higher share of the highest values than the screen did.

T1: CRBN, Q96SW2
T1 chain: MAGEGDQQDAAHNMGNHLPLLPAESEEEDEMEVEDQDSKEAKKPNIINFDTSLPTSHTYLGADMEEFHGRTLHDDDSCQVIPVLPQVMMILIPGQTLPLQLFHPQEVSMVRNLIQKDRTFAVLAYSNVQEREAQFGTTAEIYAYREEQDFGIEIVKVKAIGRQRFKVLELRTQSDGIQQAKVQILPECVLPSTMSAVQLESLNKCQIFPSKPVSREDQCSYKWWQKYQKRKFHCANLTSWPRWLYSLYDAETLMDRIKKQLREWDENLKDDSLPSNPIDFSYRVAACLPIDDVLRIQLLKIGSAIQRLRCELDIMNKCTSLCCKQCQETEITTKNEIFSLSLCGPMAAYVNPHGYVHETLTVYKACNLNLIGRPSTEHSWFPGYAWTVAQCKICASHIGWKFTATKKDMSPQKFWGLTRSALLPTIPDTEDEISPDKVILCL


Target: T1, CRBN, Q96SW2
Assay: log2 fold change of degron read counts, EGFP-low vs EGFP+ sorted cells (limma voom), compound-induced degradation; higher = more compound-induced degradation of the degron-EGFP fusion; degrons are variants of IKZF1/3 zinc finger 2; compound dose not given here
Details: Jurkat, 18 h
[1] = compound: compound 19 (5-tert-butyl-thalidomide)
[2] = compound: compound 22 (5-morpholino-thalidomide)
[3] = compound: compound 33 (diphenyl IMiD analogue)
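Note: pooled lentiviral library of zinc finger degron-EGFP fusions in mCherry-positive Jurkat cells, FACS-sorted after compound exposure, with degron abundance counted by next-generation sequencing.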

Sequence | log2 fold change of degron read counts [1] | log2 fold change of degron read counts [2] | log2 fold change of degron read counts [3] | log2 fold change of degron read counts (compound: thalidomide)
LHCNQCGFWCTQKGNLLRHIKL [46L_47H_49N_50Q_52G_53F_54W_55C_67L_, Q9UKT9] | -0.827 | -1.3 | -1.08 | -0.88
FRCPICGHHFTQKGNLLRHIKL [46F_47R_49P_50I_52G_53H_54H_55F_67L_, Q9UKT9] | -2.39 | -2.52 | -1.52 | -1.56
FTCEICGANFTQKGNLLRHIKL [46F_47T_49E_50I_52G_53A_54N_55F_67L_, Q9UKT9] | 0.227 | 1.78 | 1.46 | 2.43
FSCEICGANFTQKGNLLRHIKL [46F_47S_49E_50I_52G_53A_54N_55F_67L_, Q9UKT9] | 2.11 | 1.59 | 1.31 | 0.441
FFCEICGANFTQKGNLLRHIKL [46F_47F_49E_50I_52G_53A_54N_55F_67L_, Q9UKT9] | 3.08 | 3.63 | 1.75 | 1.6
FKCEICGANFTQKGNLLRHIKL [46F_47K_49E_50I_52G_53A_54N_55F_67L_, Q9UKT9] | -1.06 | -1.95 | -2.41 | -0.806
FGCEICGANFTQKGNLLRHIKL [46F_47G_49E_50I_52G_53A_54N_55F_67L_, Q9UKT9] | 1.01 | 0.765 | 1.12 | 0.771
FACEICGANFTQKGNLLRHIKL [46F_47A_49E_50I_52G_53A_54N_55F_67L_, Q9UKT9] | 2.93 | 1.89 | 1.07 | 0.575
FQCEICGANFTQKGNLLRHIKL [46F_47Q_49E_50I_52G_53A_54N_55F_67L_, Q9UKT9] | 0.735 | 1.47 | 1.94 | 3.59
FYCEICGANFTQKGNLLRHIKL [46F_47Y_49E_50I_52G_53A_54N_55F_67L_, Q9UKT9] | 3.74 | 3.68 | 2.63 | 1.54
FLCEICGANFTQKGNLLRHIKL [46F_47L_49E_50I_52G_53A_54N_55F_67L_, Q9UKT9] | 0.58 | -0.667 | 1.21 | 1.75
FWCEICGANFTQKGNLLRHIKL [46F_47W_49E_50I_52G_53A_54N_55F_67L_, Q9UKT9] | 3.41 | 3.78 | 2.28 | 1.57
FNCEICGANFTQKGNLLRHIKL [46F_47N_49E_50I_52G_53A_54N_55F_67L_, Q9UKT9] | 2.42 | 0.457 | -0.158 | -0.463
FECEICGANFTQKGNLLRHIKL [46F_47E_49E_50I_52G_53A_54N_55F_67L_, Q9UKT9] | 0.0673 | -1.05 | 2.35 | 2.43
FCCEQCGAMFTQKGNLLRHIKL [46F_47C_49E_50Q_52G_53A_54M_55F_67L_, Q9UKT9] | -1.3 | -2.03 | -0.276 | -1.41
FHCNVCGARFTQKGNLLRHIKL [46F_47H_49N_50V_52G_53A_54R_55F_67L_, Q9UKT9] | 0.139 | -0.199 | -0.986 | -1.05
LNCPICGFLCTQKGNLLRHIKL [46L_47N_49P_50I_52G_53F_54L_55C_67L_, Q9UKT9] | -0.106 | 0.152 | 0.208 | 0.391
FQCSVCGHDFTQKGNLLRHIKL [46F_47Q_49S_50V_52G_53H_54D_55F_67L_, Q9UKT9] | -3.43 | -3.8 | -3.18 | -3.17
FICNQCGHFFTQKGNLLRHIKL [46F_47I_49N_50Q_52G_53H_54F_55F_67L_, Q9UKT9] | -2.52 | -2.59 | -2.06 | -2.52
FKCEICGHFFTQKGNLLRHIKL [46F_47K_49E_50I_52G_53H_54F_55F_67L_, Q9UKT9] | -2.55 | -2.68 | -2.97 | -2.85
FQCNVCGACFTQKGNLLRHIKL [46F_47Q_49N_50V_52G_53A_54C_55F_67L_, Q9UKT9] | -1.23 | 0.797 | 0.868 | 3.21
LRCPICGFKCTQKGNLLRHIKL [46L_47R_49P_50I_52G_53F_54K_55C_67L_, Q9UKT9] | -0.023 | -0.151 | 0.993 | 1.4
LVCPICGFKCTQKGNLLRHIKL [46L_47V_49P_50I_52G_53F_54K_55C_67L_, Q9UKT9] | 0.655 | 2.13 | 0.489 | 2.78
LQCPICGFKCTQKGNLLRHIKL [46L_47Q_49P_50I_52G_53F_54K_55C_67L_, Q9UKT9] | 0.793 | 2.43 | 0.554 | 3.4
LDCPICGFKCTQKGNLLRHIKL [46L_47D_49P_50I_52G_53F_54K_55C_67L_, Q9UKT9] | 0.605 | 0.0419 | -0.53 | 2.02
LGCPICGFKCTQKGNLLRHIKL [46L_47G_49P_50I_52G_53F_54K_55C_67L_, Q9UKT9] | 3.67 | 1.98 | -0.000486 | 1.27
LHCPICGFKCTQKGNLLRHIKL [46L_47H_49P_50I_52G_53F_54K_55C_67L_, Q9UKT9] | 2.19 | 2.18 | 1.15 | 1.4
LSCPICGFKCTQKGNLLRHIKL [46L_47S_49P_50I_52G_53F_54K_55C_67L_, Q9UKT9] | 2.15 | 1.87 | 0.118 | 1.77
LECPICGFKCTQKGNLLRHIKL [46L_47E_49P_50I_52G_53F_54K_55C_67L_, Q9UKT9] | 0.756 | -0.257 | 0.961 | 3.26
LFCPICGFKCTQKGNLLRHIKL [46L_47F_49P_50I_52G_53F_54K_55C_67L_, Q9UKT9] | 2.81 | 2.98 | 1.2 | 1.42
